Measurements: the supplement of paper PMC11001985
Values without a mark were called inactive.

Compound: C#CCNC(=O)CCSSCCC(=O)NCCc1ccc(C=O)c(C=O)c1
Assay: lysine labeling ratio R10:1 (500 µM / 50 µM probe), SILAC-ABPP in living cells; higher = lower intrinsic lysine reactivity toward the probe, active = 2 or less
Conditions: HeLa; probe concentrations 500 vs 50 µM
In short: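 An alkyne-tagged lysine probe with a disulfide linker labelled living HeLa cells in PBS at room temperature at either 50 µM or 500 µM, using SILAC light and heavy cells in forward and reverse label swaps. Lysates were mixed, clicked to biotin-azide, trypsin-digested, enriched on neutravidin, DTT-released, alkylated and measured by LC-MS/MS on a TIMS-TOF Pro. Each lysine's R is the filtered median high-probe/low-probe MS1 peptide ratio, combined as the median over forward and reverse replicates, with 20 as the upper limit.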

Chain of UniProt Q15149 (Q15149 whole entry): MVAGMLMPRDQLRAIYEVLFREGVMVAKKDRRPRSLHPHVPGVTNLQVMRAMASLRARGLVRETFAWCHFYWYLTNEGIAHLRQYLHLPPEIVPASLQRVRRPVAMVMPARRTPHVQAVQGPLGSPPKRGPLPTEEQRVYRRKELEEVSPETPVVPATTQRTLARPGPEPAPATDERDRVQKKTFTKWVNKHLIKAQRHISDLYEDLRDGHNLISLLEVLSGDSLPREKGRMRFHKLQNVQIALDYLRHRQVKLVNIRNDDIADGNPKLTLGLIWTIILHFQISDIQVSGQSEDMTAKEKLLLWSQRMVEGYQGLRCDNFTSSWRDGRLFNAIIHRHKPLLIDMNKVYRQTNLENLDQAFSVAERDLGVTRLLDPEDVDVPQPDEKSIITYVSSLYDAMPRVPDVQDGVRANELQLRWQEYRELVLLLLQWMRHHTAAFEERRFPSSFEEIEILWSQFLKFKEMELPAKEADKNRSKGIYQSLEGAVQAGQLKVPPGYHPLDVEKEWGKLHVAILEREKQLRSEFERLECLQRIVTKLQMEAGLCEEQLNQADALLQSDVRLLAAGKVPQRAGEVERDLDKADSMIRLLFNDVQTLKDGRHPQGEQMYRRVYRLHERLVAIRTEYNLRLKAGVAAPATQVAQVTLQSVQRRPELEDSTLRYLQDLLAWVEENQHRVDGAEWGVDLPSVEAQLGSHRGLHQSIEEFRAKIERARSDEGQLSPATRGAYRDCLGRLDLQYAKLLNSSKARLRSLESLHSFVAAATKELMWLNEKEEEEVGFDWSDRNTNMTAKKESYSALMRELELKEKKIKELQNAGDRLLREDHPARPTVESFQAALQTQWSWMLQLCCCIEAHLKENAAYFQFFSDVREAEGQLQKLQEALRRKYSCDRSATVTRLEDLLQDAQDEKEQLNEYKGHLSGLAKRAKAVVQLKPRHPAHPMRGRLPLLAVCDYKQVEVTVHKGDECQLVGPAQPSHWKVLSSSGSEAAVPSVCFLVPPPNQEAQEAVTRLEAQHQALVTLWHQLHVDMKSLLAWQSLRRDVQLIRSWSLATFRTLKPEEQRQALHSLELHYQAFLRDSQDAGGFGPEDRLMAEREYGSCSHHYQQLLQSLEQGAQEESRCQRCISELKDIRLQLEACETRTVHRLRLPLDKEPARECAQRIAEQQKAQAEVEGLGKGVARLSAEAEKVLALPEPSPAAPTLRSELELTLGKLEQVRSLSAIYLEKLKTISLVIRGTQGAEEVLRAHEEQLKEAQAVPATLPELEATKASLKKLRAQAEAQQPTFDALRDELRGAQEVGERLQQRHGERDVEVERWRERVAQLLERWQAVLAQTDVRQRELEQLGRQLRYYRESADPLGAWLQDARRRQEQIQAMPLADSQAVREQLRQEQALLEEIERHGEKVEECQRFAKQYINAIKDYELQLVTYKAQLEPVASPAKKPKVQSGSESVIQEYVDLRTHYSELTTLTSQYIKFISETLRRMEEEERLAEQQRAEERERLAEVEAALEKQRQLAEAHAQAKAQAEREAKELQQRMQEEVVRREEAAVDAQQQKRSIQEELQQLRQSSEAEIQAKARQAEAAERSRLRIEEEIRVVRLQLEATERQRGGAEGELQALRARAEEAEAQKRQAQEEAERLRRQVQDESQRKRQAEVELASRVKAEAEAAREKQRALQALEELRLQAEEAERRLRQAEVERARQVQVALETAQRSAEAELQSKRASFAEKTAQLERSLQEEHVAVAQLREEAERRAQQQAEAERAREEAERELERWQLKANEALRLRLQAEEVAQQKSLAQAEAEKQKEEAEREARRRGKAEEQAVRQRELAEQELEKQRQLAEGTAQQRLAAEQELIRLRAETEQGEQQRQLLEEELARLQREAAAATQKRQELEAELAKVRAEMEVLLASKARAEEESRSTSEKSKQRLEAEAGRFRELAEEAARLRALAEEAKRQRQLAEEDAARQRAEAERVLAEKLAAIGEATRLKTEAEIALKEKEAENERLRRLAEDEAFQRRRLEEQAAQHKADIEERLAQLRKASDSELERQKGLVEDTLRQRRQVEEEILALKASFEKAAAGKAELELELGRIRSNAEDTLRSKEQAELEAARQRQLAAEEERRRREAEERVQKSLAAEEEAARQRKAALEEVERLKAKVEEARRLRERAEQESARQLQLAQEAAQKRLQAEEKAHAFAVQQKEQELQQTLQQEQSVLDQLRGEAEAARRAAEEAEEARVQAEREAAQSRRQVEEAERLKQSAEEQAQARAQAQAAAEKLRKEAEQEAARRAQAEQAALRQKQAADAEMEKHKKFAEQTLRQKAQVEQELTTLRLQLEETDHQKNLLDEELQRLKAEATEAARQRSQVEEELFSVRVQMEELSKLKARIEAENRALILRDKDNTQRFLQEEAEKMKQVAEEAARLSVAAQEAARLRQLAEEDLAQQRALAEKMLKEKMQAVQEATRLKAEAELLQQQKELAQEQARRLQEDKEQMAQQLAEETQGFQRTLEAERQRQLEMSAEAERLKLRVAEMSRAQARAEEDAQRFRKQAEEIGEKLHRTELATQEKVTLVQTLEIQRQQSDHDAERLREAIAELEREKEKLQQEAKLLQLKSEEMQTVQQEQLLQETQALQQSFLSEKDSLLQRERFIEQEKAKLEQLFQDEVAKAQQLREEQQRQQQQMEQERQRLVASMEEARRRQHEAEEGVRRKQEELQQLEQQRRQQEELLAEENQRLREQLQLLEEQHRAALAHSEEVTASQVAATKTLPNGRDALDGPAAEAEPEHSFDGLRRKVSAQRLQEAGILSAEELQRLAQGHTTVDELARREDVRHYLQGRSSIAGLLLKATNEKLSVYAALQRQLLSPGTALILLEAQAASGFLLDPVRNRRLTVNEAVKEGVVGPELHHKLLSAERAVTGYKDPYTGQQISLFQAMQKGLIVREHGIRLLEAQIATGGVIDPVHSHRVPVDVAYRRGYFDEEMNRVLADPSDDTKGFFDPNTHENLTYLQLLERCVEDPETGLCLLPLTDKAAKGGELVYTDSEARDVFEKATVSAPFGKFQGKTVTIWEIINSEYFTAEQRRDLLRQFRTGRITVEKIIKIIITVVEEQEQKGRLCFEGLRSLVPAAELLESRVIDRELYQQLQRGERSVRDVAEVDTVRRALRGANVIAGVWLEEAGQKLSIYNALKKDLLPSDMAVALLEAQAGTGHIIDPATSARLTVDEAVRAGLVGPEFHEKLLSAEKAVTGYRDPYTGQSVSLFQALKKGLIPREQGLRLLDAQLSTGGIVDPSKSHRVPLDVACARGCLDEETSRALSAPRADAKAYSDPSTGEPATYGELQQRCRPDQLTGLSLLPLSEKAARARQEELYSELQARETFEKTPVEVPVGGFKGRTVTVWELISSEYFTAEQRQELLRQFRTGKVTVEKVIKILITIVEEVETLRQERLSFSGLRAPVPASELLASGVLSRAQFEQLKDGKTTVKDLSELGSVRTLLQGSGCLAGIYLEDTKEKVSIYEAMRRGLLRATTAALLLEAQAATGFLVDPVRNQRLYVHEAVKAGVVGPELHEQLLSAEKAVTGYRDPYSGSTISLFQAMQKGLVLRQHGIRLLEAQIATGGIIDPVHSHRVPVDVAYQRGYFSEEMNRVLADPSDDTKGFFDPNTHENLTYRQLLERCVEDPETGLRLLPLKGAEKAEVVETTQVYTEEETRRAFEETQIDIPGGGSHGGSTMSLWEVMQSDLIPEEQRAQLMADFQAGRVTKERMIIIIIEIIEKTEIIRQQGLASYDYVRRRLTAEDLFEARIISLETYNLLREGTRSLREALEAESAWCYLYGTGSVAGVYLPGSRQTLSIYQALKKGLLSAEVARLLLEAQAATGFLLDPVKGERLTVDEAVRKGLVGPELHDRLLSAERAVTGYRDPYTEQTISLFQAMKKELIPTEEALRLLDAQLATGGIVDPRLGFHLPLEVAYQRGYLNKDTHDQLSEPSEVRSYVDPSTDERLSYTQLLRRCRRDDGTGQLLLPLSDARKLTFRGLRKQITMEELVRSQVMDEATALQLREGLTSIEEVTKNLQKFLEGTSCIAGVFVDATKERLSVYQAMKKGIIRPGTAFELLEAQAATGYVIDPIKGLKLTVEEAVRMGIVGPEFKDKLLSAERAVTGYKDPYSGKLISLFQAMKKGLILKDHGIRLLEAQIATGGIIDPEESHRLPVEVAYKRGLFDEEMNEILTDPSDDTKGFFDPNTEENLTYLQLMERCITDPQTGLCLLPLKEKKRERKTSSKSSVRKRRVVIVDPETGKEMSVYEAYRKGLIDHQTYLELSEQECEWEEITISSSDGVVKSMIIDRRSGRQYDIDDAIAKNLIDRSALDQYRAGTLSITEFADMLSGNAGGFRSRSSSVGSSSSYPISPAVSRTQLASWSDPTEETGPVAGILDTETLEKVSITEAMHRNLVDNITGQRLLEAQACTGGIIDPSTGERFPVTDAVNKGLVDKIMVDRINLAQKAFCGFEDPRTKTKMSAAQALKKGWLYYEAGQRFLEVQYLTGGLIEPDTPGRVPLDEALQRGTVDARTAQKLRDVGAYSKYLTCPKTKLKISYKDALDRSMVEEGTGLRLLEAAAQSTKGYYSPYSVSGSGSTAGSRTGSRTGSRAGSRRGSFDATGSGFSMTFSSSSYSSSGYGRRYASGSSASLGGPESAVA
Chain of UniProt P05783 (P05783 whole entry): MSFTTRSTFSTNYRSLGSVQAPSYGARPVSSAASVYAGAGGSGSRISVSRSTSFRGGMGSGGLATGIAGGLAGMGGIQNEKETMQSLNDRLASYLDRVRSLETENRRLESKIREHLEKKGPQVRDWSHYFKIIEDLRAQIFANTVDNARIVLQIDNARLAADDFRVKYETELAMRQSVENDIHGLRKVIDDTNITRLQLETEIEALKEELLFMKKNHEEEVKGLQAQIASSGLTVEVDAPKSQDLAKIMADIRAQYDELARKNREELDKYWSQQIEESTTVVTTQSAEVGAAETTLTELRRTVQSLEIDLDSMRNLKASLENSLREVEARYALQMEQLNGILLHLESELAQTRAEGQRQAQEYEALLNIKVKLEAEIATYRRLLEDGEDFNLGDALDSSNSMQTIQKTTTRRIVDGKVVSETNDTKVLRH

Row | Target | lysine labeling ratio R10:1
1 | KPNB1 (lysine site: K211) (UniProt Q14974) | 2.19
2 | HNRNPU (lysine site: K614) (UniProt Q00839) | 2.36
3 | TLN1 (lysine site: K149) (UniProt Q9Y490) | 1.5 (active)
4 | CD58 (lysine site: K60) (UniProt P19256) | 6.36
5 | NCL (lysine site: K545) (UniProt P19338) | 3.2
6 | FLOT1 (lysine site: K54) (UniProt O75955) | 0.737 (active)
7 | FLNB (lysine site: K1780) (UniProt O75369) | 2.69
8 | UniProt Q99466 (lysine site: K1372) | 9.22
9 | UniProt P62491 (lysine site: K179) | 2.31
10 | HNRNPC (lysine site: K98) (UniProt P07910) | 3.25
11 | MSN (lysine site: K316) (UniProt P26038) | 1.47 (active)
12 | UniProt P60866 (lysine site: K67) | 2
13 | SLC25A13 (lysine site: K487) (UniProt Q9UJS0) | 4.12
14 | UniProt P61978 (lysine site: K219) | 0.79 (active)
15 | CCDC124 (lysine site: K94) (UniProt Q96CT7) | 4.68
16 | MELTF (lysine site: K544) (UniProt P08582) | 2.25
17 | ITGB1 (lysine site: K93) (UniProt P05556) | 2.06
18 | KRT18 (lysine site: K111) (UniProt P05783) | 14.4
19 | ITGA1 (lysine site: K259) (UniProt P56199) | 4.65
20 | FOLR1 (lysine site: K76) (UniProt P15328) | 3.42

Row | Target | lysine labeling ratio R10:1
21 | UniProt P02533 (lysine site: K293) | 2.74
22 | CD109 (lysine site: K1291) (UniProt Q6YHK3) | 2.41
23 | ATP6AP1 (lysine site: K380) (UniProt Q15904) | 1.79 (active)
24 | UniProt P49720 (lysine site: K77) | 2.88
25 | TXLNA (lysine site: K240) (UniProt P40222) | 1.67 (active)
26 | UniProt Q15149 (lysine site: K3237) | 1.17 (active)
27 | TFRC (lysine site: K439) (UniProt P02786) | 2.93
28 | KRT18 (lysine site: K372) (UniProt P05783) | 2.29
29 | MSLN (lysine site: K487) (UniProt Q13421) | 6.18
30 | UniProt P26639 (lysine site: K36) | 3.28
31 | HSPA8 (lysine site: K246) (UniProt P11142) | 1.78 (active)
32 | LRP1 (lysine site: K4230) (UniProt Q07954) | 10.8
33 | ECE1 (lysine site: K177) (UniProt P42892) | 7.91
34 | HSPA9 (lysine site: K143) (UniProt P38646) | 2.54
35 | PRDX1 (lysine site: K109) (UniProt Q06830) | 2.64
36 | DISP1 (lysine site: K380) (UniProt Q96F81) | 2.05
37 | ITGA3 (lysine site: K620) (UniProt P26006) | 1.8 (active)
38 | UniProt Q15149 (lysine site: K3285) | 4.73
39 | ACTR3 (lysine site: K348) (UniProt P61158) | 1.4 (active)
40 | LAMB1 (lysine site: K1370) (UniProt P07942) | 1.61 (active)
